Measurements from PubChem BioAssay AID1159580 (chemical genetic matrix, 2015).
The campaign covered roughly 5,500 compounds. About 2,000 (36%) were called active. Not shown: some 18% with an inconclusive outcome. The list shows a part of the results. A number with no mark means an inactive call. Rule as the data show it: active = normalized growth mostly below about 0.91 (no sharp cut-off); inconclusive = no clear call, values can overlap the other calls; inactive = mostly above about 0.92.

Test: chemical genetic growth profiling, strain panel (AID 1159580);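 also: tested at 20 µM; growth read once vehicle control cultures reached saturation at 30 °C; 1 = growth at the plate median or of vehicle wells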
Details: S. cerevisiae deletion strains, growth OD
[1] = locus YAL013W, strain DEP1, stronger effect = lower value
[2] = locus YBR229C, strain ROT2, stronger effect = lower value
[3] = locus YDL101C, strain DUN1, stronger effect = lower value
[4] = locus YDR150W, strain NUM1, stronger effect = lower value
[5] = locus YEL061C, strain CIN8, stronger effect = lower value
[6] = locus YGR078C, strain PAC10, stronger effect = lower value
[7] = locus YHR030C, strain SLT2, stronger effect = lower value
[8] = locus YHR087W, strain rtc3, stronger effect = lower value
[9] = locus YJL187C, strain SWE1, stronger effect = lower value
[10] = locus YJR043C, strain POL32, stronger effect = lower value
[11] = locus YJR075W, strain HOC1, stronger effect = lower value
[12] = locus YLR039C, strain RIC1, stronger effect = lower value
[13] = locus YLR058C, strain SHM2 (second series), stronger effect = lower value
[14] = locus YLR085C, strain ARP6, stronger effect = lower value
[15] = locus YLR262C, strain YPT6, stronger effect = lower value
[16] = locus YML094W, strain GIM5, stronger effect = lower value
[17] = locus YMR219W, strain ESC1, stronger effect = lower value
[18] = locus YMR263W, strain SAP30, stronger effect = lower value
[19] = locus YNL153C, strain GIM3, stronger effect = lower value
[20] = locus YNL298W, strain CLA4 (second series), stronger effect = lower value
[21] = locus YNL322C, strain KRE1, stronger effect = lower value
[22] = locus YNR030W, strain Alg12, stronger effect = lower value
[23] = locus YPL055C, strain LGE1, stronger effect = lower value
[24] = locus YPL241C, strain CIN2, stronger effect = lower value
[25] = locus YPR135W, strain CTF4, stronger effect = lower value

## CSC(=Nc1ccc(C(C)C)cc1)NC#N
[1]
  normalized growth: 0.993
[2]
  normalized growth: 0.978
[3]
  normalized growth: 1.02
[4]
  normalized growth: 0.916
[5]
  normalized growth: 1
[6]
  normalized growth: 0.98
[7]
  normalized growth: 0.88
[8]
  normalized growth: 0.97
[9]
  normalized growth: 0.981
[10]
  normalized growth: 0.982
[11]
  normalized growth: 0.936
[12]
  normalized growth: 0.971
[13]
  normalized growth: 0.955
[14]
  normalized growth: 0.86
[15]
  normalized growth: 0.943
[16]
  normalized growth: 1.04
[17]
  normalized growth: 0.97
[18]
  normalized growth: 0.978
Locus YNL128W, strain TEP1, stronger effect = lower value
  normalized growth: 0.965
[19]
  normalized growth: 1
[20]
  normalized growth: 0.947
[21]
  normalized growth: 0.986
[22]
  normalized growth: 0.988
Locus YOL006C, strain TOP1, stronger effect = lower value
  normalized growth: 0.839
[23]
  normalized growth: 0.985
[24]
  normalized growth: 0.908
[25]
  normalized growth: 0.855

## Cc1onc(-c2c(F)cccc2Cl)c1C(=O)N1CCN(c2ncccc2C(F)(F)F)CC1
[1]
  normalized growth: 0.98
[2]
  normalized growth: 0.975
[3]
  normalized growth: 0.977
Locus YDL134C, strain PPH21, stronger effect = lower value
  normalized growth: 0.993
[4]
  normalized growth: 0.972
[5]
  normalized growth: 0.952
[6]
  normalized growth: 1.01
[7]
  normalized growth: 0.928
[8]
  normalized growth: 0.964
[9]
  normalized growth: 0.988
[10]
  normalized growth: 1
[11]
  normalized growth: 1.01
Locus YKL190W, strain CNB1, stronger effect = lower value
  normalized growth: 1
[12]
  normalized growth: 0.993
[13]
  normalized growth: 0.987
[14]
  normalized growth: 1.02
[15]
  normalized growth: 0.98
[16]
  normalized growth: 0.969
[17]
  normalized growth: 0.984
[18]
  normalized growth: 1.01
Locus YMR307W, strain GAS1, stronger effect = lower value
  normalized growth: 1.07
[19]
  normalized growth: 1
[20]
  normalized growth: 0.965
[21]
  normalized growth: 0.977
[22]
  normalized growth: 0.99
[23]
  normalized growth: 0.977
[24]
  normalized growth: 1.08
[25]
  normalized growth: 0.993

## Cc1oc(-c2ccc(Cl)cc2)cc1C(=O)N1CCN(c2ccc(C(F)(F)F)cn2)CC1
Locus YAR019C, strain CDC15, stronger effect = lower value
  normalized growth: 0.977
Locus YBL105C, strain PKC1, stronger effect = lower value
  normalized growth: 0.972
Locus YBR135W, strain CKS1, stronger effect = lower value
  normalized growth: 0.97
Locus YBR136W, strain MEC1, stronger effect = lower value
  normalized growth: 0.963
Locus YBR160W, strain CDC28, stronger effect = lower value
  normalized growth: 0.969
Locus YDL017W, strain CDC7, stronger effect = lower value
  normalized growth: 0.978
Locus YDL028C, strain MPS1, stronger effect = lower value
  normalized growth: 0.974
[3]
  normalized growth: 0.983
Locus YDL108W, strain KIN28, stronger effect = lower value
  normalized growth: 0.974
Locus YDL132W, strain cdc53, stronger effect = lower value
  normalized growth: 0.982
Locus YDL214C, strain PRR2, stronger effect = lower value
  normalized growth: 0.908
Locus YDR052C, strain DBF4, stronger effect = lower value
  normalized growth: 0.982
Locus YDR054C, strain cdc34, stronger effect = lower value
  normalized growth: 0.969
Locus YDR226W, strain ADK1, stronger effect = lower value
  normalized growth: 0.972
Locus YDR477W, strain SNF1, stronger effect = lower value
  normalized growth: 0.925
Locus YER123W, strain YCK3, stronger effect = lower value
  normalized growth: 0.926
Locus YER133W, strain GLC7, stronger effect = lower value
  normalized growth: 0.938
Locus YFL009W, strain cdc4, stronger effect = lower value
  normalized growth: 0.967
Locus YFL029C, strain CAK1, stronger effect = lower value
  normalized growth: 0.986
Locus YFR003C, strain YPI1, stronger effect = lower value
  normalized growth: 0.974
Locus YFR019W, strain FAB1, stronger effect = lower value
  normalized growth: 0.992
Locus YFR028C, strain CDC14, stronger effect = lower value
  normalized growth: 0.976
Locus YGR040W, strain KSS1, stronger effect = lower value
  normalized growth: 0.929
Locus YGR052W, strain FMP48, stronger effect = lower value
  normalized growth: 0.959
Locus YGR092W, strain DBF2, stronger effect = lower value
  normalized growth: 0.874
[7]
  normalized growth: 0.682 (active)
Locus YHR079C, strain IRE1, stronger effect = lower value
  normalized growth: 0.964
Locus YHR082C, strain KSP1, stronger effect = lower value
  normalized growth: 0.966
Locus YHR205W, strain SCH9, stronger effect = lower value
  normalized growth: 0.883
Locus YIL147C, strain SLN1, stronger effect = lower value
  normalized growth: 0.979
Locus YJL095W, strain BCK1, stronger effect = lower value
  normalized growth: 0.905
Locus YJL128C, strain PBS2, stronger effect = lower value
  normalized growth: 0.918
Locus YJL157C, strain FAR1, stronger effect = lower value
  normalized growth: 0.944
Locus YJR016C, strain ILV3, stronger effect = lower value
  normalized growth: 0.979
Locus YJR066W, strain TOR1 (second series), stronger effect = lower value
  normalized growth: 0.975
Locus YJR066W, strain TOR1, stronger effect = lower value
  normalized growth: 0.9
Locus YKL048C, strain ELM1, stronger effect = lower value
  normalized growth: 0.976
Locus YKL067W, strain YNK1, stronger effect = lower value
  normalized growth: 0.907
Locus YKL101W, strain HSL1, stronger effect = lower value
  normalized growth: 0.94
Locus YKL193C, strain SDS22, stronger effect = lower value
  normalized growth: 0.97
Locus YKL203C, strain TOR2, stronger effect = lower value
  normalized growth: 1
Locus YLR113W, strain HOG1, stronger effect = lower value
  normalized growth: 0.893
Locus YLR133W, strain CKI1, stronger effect = lower value
  normalized growth: 0.929
Locus YLR403W, strain SFP1, stronger effect = lower value
  normalized growth: 0.94
Locus YML070W, strain DAK1, stronger effect = lower value
  normalized growth: 0.951
Locus YMR001C, strain CDC5, stronger effect = lower value
  normalized growth: 0.989
Locus YMR205C, strain PFK2 (second series), stronger effect = lower value
  normalized growth: 0.937
Locus YMR277W, strain FCP1, stronger effect = lower value
  normalized growth: 0.975
Locus YNL006W, strain LST8, stronger effect = lower value
  normalized growth: 0.981
Locus YNL020C, strain ARK1, stronger effect = lower value
  normalized growth: 0.933
Locus YNL161W, strain CBK1, stronger effect = lower value
  normalized growth: 0.975
Locus YNL183C, strain NPR1, stronger effect = lower value
  normalized growth: 0.95
Locus YNL207W, strain RIO2, stronger effect = lower value
  normalized growth: 0.973
Locus YNL222W, strain SSU72, stronger effect = lower value
  normalized growth: 0.981
Locus YNL307C, strain MCK1 (second series), stronger effect = lower value
  normalized growth: 0.944
Locus YOL078W, strain AVO1, stronger effect = lower value
  normalized growth: 0.981
Locus YOL136C, strain PFK27, stronger effect = lower value
  normalized growth: 0.961
Locus YOR061W, strain CKA2, stronger effect = lower value
  normalized growth: 0.873
Locus YOR119C, strain RIO1, stronger effect = lower value
  normalized growth: 0.929
Locus YOR231W, strain MKK1, stronger effect = lower value
  normalized growth: 0.96
Locus YOR329C, strain SCD5, stronger effect = lower value
  normalized growth: 0.982
Locus YPL031C, strain PHO85, stronger effect = lower value
  normalized growth: 0.936
Locus YPL153C, strain RAD53, stronger effect = lower value
  normalized growth: 0.948
Locus YPL204W, strain HRR25, stronger effect = lower value
  normalized growth: 0.936
Locus YPL209C, strain IPL1, stronger effect = lower value
  normalized growth: 0.983
Locus YPL256C, strain CLN2, stronger effect = lower value
  normalized growth: 0.909
Locus YPR025C, strain CCL1, stronger effect = lower value
  normalized growth: 0.975
Locus YPR106W, strain ISR1, stronger effect = lower value
  normalized growth: 0.972
Locus YPR111W, strain DBF20, stronger effect = lower value
  normalized growth: 0.955
Strain NNK1, stronger effect = lower value
  normalized growth: 0.97
Strain TSCII, stronger effect = lower value
  normalized growth: 0.98
